ADAM17 inh – inhibits human ADAM17. P78536. recombinant ADAM17, EDANS/DABCYL FRET peptide cleavage. inhibition, % at 6.95 µM. hit rate 0.83% among 370,000;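 active = inhibition above the mean of compounds lying between control limits plus 3 SD, set per campaign, cut at about 8.5% in these data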;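 note: 0% = DMSO-only wells as the low control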
FGF22 binding – shifts melting point of recombinant human FGF22; AID 651658; activity (Tm shift, normalised), % at 9.99 µM; hit rate 1.5% among 340,000; recombinant FGF22 thermal shift, SYPRO orange fluorescence; percent of sucrose octasulfate shift, DMSO zero;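 active = mean Tm shift, scaled 0 neutral to 100 positive control, at about 1.3% or above, every replicate too, limit read from the data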
Target sequence (Q9HCT0 whole entry, looked up): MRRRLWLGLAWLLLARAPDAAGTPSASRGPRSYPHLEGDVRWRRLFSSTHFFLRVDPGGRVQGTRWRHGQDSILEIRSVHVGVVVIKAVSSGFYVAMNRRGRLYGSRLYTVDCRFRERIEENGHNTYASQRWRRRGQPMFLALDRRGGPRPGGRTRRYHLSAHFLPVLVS
KLK7 zymogen act – proKLK7 (human) activation, primary screen; P49862; purified proKLK7, EDANS-DABCYL substrate fluorescence; 100% is mature enzyme control, 0% vehicle; activation, % at 7 µM; hit rate 0.9% among 370,000; AID 652039;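 active = activation above the mean of all tested compounds plus 3 SD, computed per campaign excluding outliers beyond control limits, cut at about 13% in these data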
Target sequence (P49862 whole entry, looked up): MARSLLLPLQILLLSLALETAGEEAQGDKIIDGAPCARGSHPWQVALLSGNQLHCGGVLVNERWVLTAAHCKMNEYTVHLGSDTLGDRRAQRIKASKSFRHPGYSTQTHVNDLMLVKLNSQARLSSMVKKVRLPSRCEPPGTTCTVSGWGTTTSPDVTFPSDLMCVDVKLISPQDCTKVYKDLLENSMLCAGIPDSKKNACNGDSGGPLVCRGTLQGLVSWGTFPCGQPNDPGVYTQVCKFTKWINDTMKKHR
ADAM10 inh – inhibitors of human ADAM10; recombinant ADAM10, EDANS/DABCYL FRET peptide cleavage, 3 h; hit rate 0.62% among 370,000; inhibition, % at 7 µM; AID 720582; O14672;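 active = inhibition above a per-campaign cutoff equal to the mean of compounds falling between control-based bounds plus 3 SD, cut at about 20% in these data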;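 note: 0% = DMSO wells while the 100% control is not disclosed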
Ecoli rRNA inh – inhibits bacterial ribosomal RNA function over humanized ribosomes. E. coli WT GFP vs humanized-ribosome RFP mutants, fluorescence, 24 h; hits give low values; DMSO median 0, no signal -100. GFP signal change (wild-type ribosome), % (no concentration beside the values). hit rate 1.6% among 350,000;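 active = significant combined selectivity score with lowered wild-type GFP, culture density cut under 30%, mutant RFP and density less affected; inactive = any of these conditions unmet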
ADAM10 confirm – human ADAM10 inhibition, confirmation; shares compounds with ADAM10 inh; ADAM10 QFRET peptide cleavage, EDANS fluorescence; inhibition, % at 6.95 µM; hit rate 1% among 2,100;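 active = inhibition above about 20% chosen separately for each screening run, limit read from the data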;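 note: 0% = DMSO wells and 100% = marimastat wells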
ADAM17 ctr – ADAM17 inhibition, counter-screen for ADAM10 exosite hits. ADAM17 QFRET peptide cleavage, EDANS fluorescence. hit rate 0.5% among 2,100. AID 743214. inhibition, % at 6.95 µM. shares compounds with ADAM10 inh;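 active = mean triplicate inhibition above the solvent-only control wells' mean plus 3 SD, cut at about 12% in these data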;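 note: 0% = DMSO wells and 100% = marimastat wells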
* = called active by the depositor; · = no result given. Shown are actives, neighbours in structure and some others; about 3.8% of the full set was active somewhere.

SMILES	ADAM17 inh	FGF22 binding	KLK7 zymogen act	ADAM10 inh	Ecoli rRNA inh	ADAM10 confirm	ADAM17 ctr
Fc1ccccc1Cn1cc(C(=S)N2CCOCC2)c2ccccc21	-0.8	0.2	0.2	4.2	-20.1	·	·
COc1ccc(-c2nn(-c3ccccc3)cc2C(=O)Nc2cccc(S(=O)(=O)NC3=NCCC3)c2)cc1	2.4	0.1	0.0	23.9*	-5.8	7.4	1.4
COc1ccc(CNC(=O)C(c2ccc(C)cc2)N(Cc2cccs2)C(=O)c2ccc3c(c2)OCCO3)cc1 (stereo unspecified)	5.3	·	0.0	26.1*	·	5.6	1.3
COc1ccccc1-c1nnc(SC(C(=O)c2c[nH]c3ccccc23)c2ccccc2)n1C (stereo unspecified)	1.6	-0.2	0.8	23.3*	-20.1	6.5	1.5
Cc1ccc(-n2cc(CN3CCCN(C=O)CC3)c(-c3ccc(F)cc3)n2)cc1	4.9	0.2	0.6	15.4	-54.8	·	·
CCOC(=O)Nc1nc(-c2ccccc2)c(C(=O)c2ccc(Cl)cc2)s1	6.8	·	-0.9	21.1*	·	8.0	2.5
CC(C)C(=O)OCC(=O)Nc1ccc(N=Nc2ccccc2)cc1	7.0	0.9	-0.2	24.6*	-20.6	-0.2	1.0
CC(C)CC#Cc1ccc2c(c1)O[C@@H](CN(C)C(=O)Cc1ccccc1)[C@H](C)CN([C@@H](C)CO)S2(=O)=O	·	-0.8	·	·	-5.9	·	·
Cc1cccc(Oc2cc(NC(=O)Cn3cnc([N+](=O)[O-])n3)cc([N+](=O)[O-])c2)c1	8.1	·	0.5	28.0*	·	4.9	1.7
O=C(C[C@@H]1CC[C@H](NC(=O)CC2CC2)[C@H](CO)O1)NCc1ccc(Cl)cc1	·	0.4	·	·	-1.9	·	·
Cc1ccc(-c2cc(C(=O)N3CCN(c4ccc(F)cc4)CC3)c3ccccc3n2)o1	-99.6	·	-21.5	-284.9	·	·	·
O=C(C[C@H]1C[C@@H]2c3cc(NC(=O)NC4CCCC4)ccc3O[C@@H]2[C@@H](CO)O1)NCc1ccc(Cl)cc1	·	0.0	·	·	-15.7	·	·
CCOC(=O)c1[nH]c(C)c(C(=O)NCc2ccc(OC)cc2)c1C	-1.8	0.4	-0.1	68.5*	-5.0	0.0	0.1
CC(C)(C)OC(=O)CNC(=O)c1[nH]cnc1C(=O)N[C@@H](CCCCNC(=O)OC(C)(C)C)C(=O)OC(C)(C)C	1.2	0.0	0.9	22.8*	16.0	0.1	0.2
CCOc1ccc(-c2nnc(SCC(=O)NC(C)(C)C)nc2-c2ccc(OCC)c(OC)c2)cc1OC	3.7	-0.3	1.0	23.0*	-4.3	0.0	0.0
CC(=O)N(/N=C1\Sc2ccccc2C1=O)c1ccccc1C	2.3	·	0.1	76.5*	·	0.9	0.5
O=c1cc(CN2CCN(c3ccccc3)CC2)nc2scc(-c3ccccc3)n12	-4.0	-0.3	0.7	0.6	-15.7	·	·
O=C(Nc1ccc2[nH]c(=S)sc2c1)Nc1ccccc1F	-2.6	0.7	0.0	23.7*	-6.7	6.2	2.2
O=C(CCc1ccccc1)N[C@H]1[C@H](OC(=O)c2ccco2)CCC[C@@]12C(=O)N(Cc1ccccc1)c1ccccc12	6.2	·	0.8	21.2*	·	4.1	1.6
O=C(C[C@H]1CC[C@@H](NC(=O)CN2CCOCC2)[C@H](CO)O1)NC1CCCCC1	·	0.1	·	·	0.3	·	·
COc1ccccc1NS(=O)(=O)c1cccc(C(=O)OCc2nc3ccccc3s2)c1	7.7	·	0.3	21.1*	·	6.6	1.7
CC(C)C[C@H]1COc2cccc(N3CCC[C@@H]3CO)c2S(=O)(=O)N1	-4.9	-0.1	0.1	-3.2	-20.5	·	·
COC(=O)CC1C(=O)NCCN1C(=S)NC(=O)CCc1ccccc1 (stereo unspecified)	-5.1	0.3	0.2	-8.5	4.5	·	·
CC(CC(=O)O)CC(=O)Nc1cc([N+](=O)[O-])ccc1O (stereo unspecified)	0.6	42.6	-0.4	20.4*	13.9	3.5	1.0
Cc1ccc(NC2(C#N)CCCC2)cc1	-4.0	0.1	0.3	-29.8	-2.7	·	·
SMILES	ADAM17 inh	FGF22 binding	KLK7 zymogen act	ADAM10 inh	Ecoli rRNA inh	ADAM10 confirm	ADAM17 ctr
CC(C)(C)c1cc(CP(=O)(c2ccccc2)c2ccccc2)cc(C(C)(C)C)c1O	5.2	-0.4	-0.7	24.5*	-25.1	2.1	1.1
CO[C@H]1CN(C)C(=O)c2ccc(NC(=O)C3CC3)cc2OC[C@H](C)N(C(=O)c2ccccn2)C[C@H]1C	·	0.0	·	·	2.6	·	·
C[C@H]1CN([C@@H](C)CO)C(=O)c2cc(C#CCC3CCCC3)cnc2O[C@@H]1CN(C)S(=O)(=O)c1cccs1	·	-0.1	·	·	-0.1	·	·
C[C@@H]1CN([C@@H](C)CO)C(=O)c2cc(NC(=O)Cc3cn(C)c4ccccc34)ccc2O[C@H]1CN(C)Cc1ccncc1	·	0.4	·	·	-3.1	·	·
CN1C(=O)c2cc(NC(=O)C3CCCC3)ccc2OC[C@@H]2O[C@@H](CC(=O)NCCc3ccncc3)CC[C@H]21	·	-0.2	·	·	2.7	·	·
O=C(CNC(=O)OCc1ccccc1)NC1CCCCCCC1	2.3	·	-0.7	4.4	·	·	·
CCCN(CCC)C(=S)NC(=O)c1ccc(-c2ccccc2)cc1	5.3	·	0.0	24.5*	·	3.4	0.9
CC(C)(C)OC(=O)[C@H](Cc1ccccc1)NC(=O)c1nc[nH]c1C(=O)N1CCN(c2ccccc2)CC1	7.2	-0.5	0.1	21.6*	-8.3	4.8	2.5
COc1ccc(-c2cn(-c3ccc(C)cc3C)c(=S)[nH]2)cc1OC	8.2	-0.3	0.3	20.3*	8.1	3.7	2.5
CCOC(=O)C(CC)/C(C)=N/NC(=O)c1ccc([N+](=O)[O-])cc1 (stereo unspecified)	-2.4	·	-0.1	-4.0	·	·	·
Cn1cccc1Cc1nnc(SCC(=O)Nc2ccccc2)n1-c1ccc(F)cc1	-1.3	-0.2	0.7	78.6*	-2.1	2.2	0.3
C[C@H]1CN([C@@H](C)CO)S(=O)(=O)c2ccc(/C=C/c3ccccc3)cc2O[C@H]1CN(C)C	·	-0.3	·	·	1.3	·	·
